# Data reported in PubChem BioAssay (Tox21).
# Several values for one entry are separate records, joined by “and”; a condition that tells them apart may be missing. Identical values can stand only once. Inconclusive results are not listed. A call without a number means that no potency is given here. More than one record can exist for a structure, and the calls need not agree. Activity calls are given as the source filed them. Unless noted, the call rests on the fitted dose curve; in most records, active means well fitted curve in the direction sought with a large enough effect in the repeat runs; inconclusive means weak or mixed curves; inactive means no such curve, though single readings can be large; an effect the other way counts as inactive or inconclusive.
# Experiments:
# [1] = qHTS assay to identify small molecule antagonists of the sonic hedgehog signaling (Shh) pathway (AID 1259369; calls by dose curve; further: nearly all actives have a fitted effect of over 45% in size; further: potency means the concentration at half of the fitted maximal effect)
# How it was run: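 NIH/3T3-derived 3T3Gli1-Luc cells with stably integrated Gli1-Luc reporter were preincubated 4hr at 37 C, then given compounds in DMSO plus Shh conditioned medium and incubated 24hr. Firefly luciferase luminescence read after 30min reagent at room temperature.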
# [2] = qHTS assay to identify small molecule agonists of the androgen receptor (AR) signaling pathway in the presence of an antagonist - cell viability counter screen (AID 1259379); further: nearly all actives have a fitted effect of over 25% in size; further: potency means the concentration at half of the fitted maximal effect
# How it was run: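 MDA-kb2 human breast carcinoma cells (stable MMTV-luciferase, AR/GR responsive) were seeded 3,000 cells/well, pre-incubated 5 hr at 37C without CO2, then given 3.0uM nilutamide and compounds at 15 concentrations for 16 hr. Viability was read by CellTiter-Fluor fluorescence.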
# [3] = qHTS assay to identify small molecule agonists of the estrogen receptor beta (ER-beta) signaling pathway - cell viability counter screen (AID 1259380); further: nearly all actives have a fitted effect of over 30% in size; further: potency means the concentration at half of the fitted maximal effect
# How it was run: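 ER-beta-UAS-bla HEK293T cells in medium with 2% charcoal-stripped FBS were preincubated 6 hr at 37C, dosed with compound in DMSO for 16 hr, then after the bla read, CellTiter-Glo was added for 30 min at room temperature; luminescence recorded.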
# [4] = qHTS assay to identify small molecule antagonists of the estrogen receptor beta (ER-beta) signaling pathway - cell viability counter screen (AID 1259382); further: nearly all actives have a fitted effect of over 55% in size; further: potency means the concentration at half of the fitted maximal effect
# How it was run: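 ER-beta-UAS-bla HEK293T cells (2,000/well, 2% charcoal-stripped FBS) were pre-incubated 6 hr at 37C, then given compound plus 1nM final 17-beta-estradiol for 16 hr. Viability was read in the same wells by CellTiter-Glo luminescence after 30 min at room temperature.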
# [5] = qHTS assay to identify small molecule agonists or antagonists of the thyroid stimulating hormone receptor (TSHR) signaling pathway - wild type cell line counter screen (AID 1259384; calls by dose curve)
# How it was run: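 Wild-type HEK293 cells were plated 18 h at 37 C/5% CO2, pin-dosed with compound plus Ro20-1724 medium, held 30 min at room temperature, then given cAMP-d2 and anti-cAMP-cryptate; fluorescence was read after 1 h. Fifteen concentrations, triplicate.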
# [6] = target: Thyrotropin receptor (Homo sapiens) (UniProt P16473); assay: qHTS assay to identify small molecule antagonists of the thyroid stimulating hormone receptor (TSHR) signaling pathway (AID 1259385; calls by dose curve; further: nearly all actives have a fitted effect of over 20% in size; further: potency means the concentration at half of the fitted maximal effect)
# How it was run: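 TSHR-HEK293 cells were plated and held 18 h at 37C/5% CO2, then given compound plus Ro20-1724 and stimulated with TSH at 1.5 ng/mL final. After 30 min at room temperature, cAMP was detected with cAMP-d2/anti-cAMP-cryptate (1 h) by fluorescence.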
# [7] = target: Estrogen receptor (Homo sapiens) (UniProt P03372); assay: qHTS assay to identify small molecule agonists of the estrogen receptor alpha (ER-alpha) signaling pathway in the presence of an antagonist (AID 1259383; calls by dose curve; further: nearly all actives have a fitted effect of over 15% in size; further: potency means the concentration at half of the fitted maximal effect)
# How it was run: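 VM7Luc4E2 cells (endogenous full-length ER-alpha, 4×ERE-luciferase) were precultured 5 days in phenol red-free medium with 10% charcoal-stripped FBS, given 10.0nM ICI-182,780 (final), then treated with compounds at 15 concentrations for 22hr at 37C; luminescence read with ONE-Glo.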
# Thyrotropin receptor (Homo sapiens), sequence (P16473 whole entry, looked up): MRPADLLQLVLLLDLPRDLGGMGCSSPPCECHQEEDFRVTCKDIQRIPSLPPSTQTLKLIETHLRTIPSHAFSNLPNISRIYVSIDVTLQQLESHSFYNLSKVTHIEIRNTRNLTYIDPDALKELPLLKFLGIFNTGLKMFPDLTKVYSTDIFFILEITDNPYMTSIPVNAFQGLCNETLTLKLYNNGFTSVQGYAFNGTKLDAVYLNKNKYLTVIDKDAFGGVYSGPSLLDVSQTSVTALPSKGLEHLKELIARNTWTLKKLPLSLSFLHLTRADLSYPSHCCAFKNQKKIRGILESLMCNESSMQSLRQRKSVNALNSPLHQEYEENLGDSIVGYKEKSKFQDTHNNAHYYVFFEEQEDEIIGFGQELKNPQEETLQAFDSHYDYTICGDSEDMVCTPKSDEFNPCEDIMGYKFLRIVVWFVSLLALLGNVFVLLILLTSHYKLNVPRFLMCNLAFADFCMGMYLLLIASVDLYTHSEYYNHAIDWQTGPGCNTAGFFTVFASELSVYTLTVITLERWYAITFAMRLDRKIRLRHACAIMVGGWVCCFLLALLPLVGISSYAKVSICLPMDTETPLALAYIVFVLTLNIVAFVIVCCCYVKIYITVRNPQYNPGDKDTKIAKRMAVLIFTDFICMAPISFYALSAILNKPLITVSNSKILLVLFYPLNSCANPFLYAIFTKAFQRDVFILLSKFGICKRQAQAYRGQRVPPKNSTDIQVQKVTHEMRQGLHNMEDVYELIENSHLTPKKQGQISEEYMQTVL
# Estrogen receptor (Homo sapiens), sequence (P03372 whole entry, looked up): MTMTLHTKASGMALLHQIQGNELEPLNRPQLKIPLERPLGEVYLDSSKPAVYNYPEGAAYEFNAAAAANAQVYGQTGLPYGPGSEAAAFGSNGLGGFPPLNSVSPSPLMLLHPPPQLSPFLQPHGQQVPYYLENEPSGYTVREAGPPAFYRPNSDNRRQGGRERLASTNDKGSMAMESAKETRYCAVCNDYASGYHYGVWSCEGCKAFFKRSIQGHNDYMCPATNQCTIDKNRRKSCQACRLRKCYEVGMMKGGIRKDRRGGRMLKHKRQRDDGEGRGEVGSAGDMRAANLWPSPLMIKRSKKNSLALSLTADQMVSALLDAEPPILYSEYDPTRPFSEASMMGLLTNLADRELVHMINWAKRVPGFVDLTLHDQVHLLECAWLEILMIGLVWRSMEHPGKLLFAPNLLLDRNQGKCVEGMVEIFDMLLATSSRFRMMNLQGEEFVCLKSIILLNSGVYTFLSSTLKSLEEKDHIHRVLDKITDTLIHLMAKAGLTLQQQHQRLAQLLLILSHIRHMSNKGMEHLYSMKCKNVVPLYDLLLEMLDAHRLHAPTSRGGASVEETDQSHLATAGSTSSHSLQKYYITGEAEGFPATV
SMILES,Potency [1],Potency [2],Potency [3],Potency [4],Potency [5],Potency [6],Potency [7]
CCCC[n+]1ccc(C)cc1,inactive and 24.2 µM (active) and 13.7 µM (active),inactive,inactive and 60.8 µM (active),inactive and 60.8 µM (active),,,
CC(=O)O,inactive,inactive,inactive,inactive,,,
C=CCOC(Cn1ccnc1)c1ccc(Cl)cc1Cl (centres undefined),13.7 µM (active) and 9.69 µM (active),61.3 µM (active) and inactive,27.4 µM (active) and 24.3 µM (active),30.7 µM (active) and inactive,inactive,inactive,
O=P1(N(CCCl)CCCl)NCCCO1 (centres undefined),inactive,inactive,inactive,inactive,inactive,inactive,inactive
C[N+](C)(C)Cc1ccccc1,inactive,inactive,inactive,inactive,inactive,inactive,inactive
CCCC[N+]1(C)CCCCC1,inactive,inactive,inactive,inactive,inactive,inactive,
Oc1ccccc1-c1ccccc1,inactive and 62.6 µM (active),inactive,inactive,inactive,,,inactive
COP(=O)(OC)C(O)C(Cl)(Cl)Cl (centres undefined),inactive,inactive,inactive,inactive,inactive,inactive,
CN(C)[C@@H]1C(=O)C(C(N)=O)=C(O)[C@@]2(O)C(=O)C3=C(O)c4c(O)cccc4[C@@](C)(O)[C@H]3[C@H](O)[C@@H]12,inactive,inactive,inactive,inactive,inactive,inactive,
O=C(O)COc1ccc(Cl)cc1Cl,inactive,inactive,inactive,inactive,,,
CCC[N+]1(C)CCCC1,inactive,inactive,inactive,inactive,,,
CCCCCCCCCCCC(=O)O,inactive,inactive,43.3 µM (active),inactive,inactive,inactive,
CCCCCCCCCCCCCCCCn1cc[n+](C)c1,,,,inactive and 61.7 µM (active) and 30.7 µM (active),inactive,inactive,
CCCCCCCCCCCCOS(=O)(=O)O,inactive,inactive,,54.5 µM (active) and inactive,,,
O=C(O)C(Cl)Cl,inactive,inactive,inactive,inactive,inactive,inactive,inactive
CC[n+]1ccccc1,inactive and 429 nM (active),inactive and 24.1 µM (active),inactive and 60.6 µM (active),inactive,inactive,inactive,
COc1ccc(N)cc1,inactive,inactive,inactive,inactive,inactive,inactive,

SMILES,Potency [1],Potency [2],Potency [3],Potency [4],Potency [5],Potency [6],Potency [7]
Oc1cccc2cccnc12,,6.14 µM (active) and 9.69 µM (active) and inactive,1.38 µM (active) and 1.22 µM (active) and inactive,inactive,,,
O=C(O)C(Cl)(Cl)Cl,inactive,inactive,inactive,inactive,inactive,inactive,
CCCCCCCCn1cc[n+](C)c1,215 nM (active) and 174 nM (active),4.85 µM (active) [middle of 4 runs],,inactive,inactive,inactive,
Nc1ccc(Cl)cc1,inactive,inactive,inactive,inactive,inactive,inactive,inactive
CCCn1cc[n+](C)c1,inactive,inactive,inactive,inactive,inactive,inactive,
C1CCC(NC2CCCCC2)CC1,inactive,inactive,inactive,inactive,inactive,inactive,inactive
CCCCCCCCCCn1cc[n+](C)c1,,,inactive and 2.73 µM (active),inactive,,,
CCCCCCCCCCCCCC[P+](CCCCCC)(CCCCCC)CCCCCC,1.09 µM (active) and 1.1 µM (active) and 769 nM (active),9.73 µM (active) and 24.5 µM (active) and 2.43 µM (active),12.2 µM (active) and 27.5 µM (active),13.7 µM (active) and 27.5 µM (active) and inactive,inactive,68.9 µM (active) and 69.1 µM (active) and inactive,inactive
O=C(O)c1nc(Cl)ccc1Cl,inactive,inactive,inactive,inactive,inactive,inactive,inactive
CC[N+](CC)(CC)CC,inactive,inactive,inactive,inactive,inactive,inactive,
O=[N+]([O-])O,inactive,inactive,inactive,inactive,inactive,inactive,
Nc1ccccc1,inactive,inactive,inactive,inactive,inactive,inactive,
Cc1cc(Cl)ccc1N,inactive,inactive,inactive,inactive,inactive,inactive,
Cc1cc(-c2ccc(N)c(C)c2)ccc1N,8.73 µM (active),inactive,,inactive,,,2.14 µM (active) and inactive
CCCC[n+]1ccccc1,inactive,inactive,inactive,inactive,inactive,inactive,
CCC[N+]1(C)CCCCC1,inactive,inactive,inactive,inactive,inactive,inactive,
CCCC[N+]1(C)CCCC1,inactive,inactive,inactive,inactive,,,
